Drawing on PubChem BioAssay (EPA / NIEHS), this text covers outcome and AC50 for 9 compounds.

Records with an inconclusive call do not appear. Active and inactive are the calls of the source. How the source made its calls, unless noted: active means hit-call score of the fitted dose curve at least 0.9, where 1 is the maximum; inconclusive means response in the unintended direction; inactive means score below 0.9.

As a reminder, the AC50 is the concentration at which the activity in the assay is half-maximal.

The target in experiment [1] is Myc proto-oncogene protein (Homo sapiens) (UniProt P01106). Nature of the experiment: ATG_Myc_CIS: Attagene CIS-FACTORIAL HepG2 Assay for human Myelocytomatosis (Myc) Proto-Oncogene Transcription Factor (AID 2282990; active means hit-call score of the fitted dose curve at least 0.9, where 1 is the maximum; inactive means score below 0.9). The conditions noted are these: HepG2, Attagene cis-reporter transcription factor activity; actives raise or lower the signal. In short, it runs like this: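 DMSO-normalised, bidirectionally fitted reporter mRNA signal. HepG2 cells transfected with cis reporter constructs, treated 24 h; transcripts detected by RT-PCR, 6-FAM primer extension and CE.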

Experiment [2] is described as follows: ATG_NRF2_ARE_CIS: Attagene CIS-FACTORIAL HepG2 Assay for human Nuclear Factor Erythroid 2 Related Factor 2 (NFR2) response to Antioxidant Response Elements (ARE) (AID 2282992; active means hit-call score of the fitted dose curve at least 0.9, where 1 is the maximum; inactive means score below 0.9;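 on AC50: reporter mRNA level measured by RT-PCR and capillary electrophoresis fluorescence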). The conditions noted are these: HepG2 Attagene ARE/NRF2 reporter, transcription factor activity; actives raise or lower the signal. The procedure, abridged:
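Multiplexed reporter mRNA profiling in HepG2 after a 24 h chemical exposure. Curves fitted in both directions relative to DMSO negative control.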

Experiment [3] in a line: ATG_Oct_MLP_CIS: Attagene CIS-FACTORIAL HepG2 Assay for human Octamer-Binding Transcription Factor (Oct) (AID 2282993; active means hit-call score of the fitted dose curve at least 0.9, where 1 is the maximum; inactive means score below 0.9). The conditions noted are these: HepG2 Attagene cis-factorial Oct reporter, mRNA; actives raise or lower the signal. The procedure, abridged:
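HepG2 cells transiently transfected with cis-element-driven reporter transcription units (endogenous TF activity); 24 h compound exposure. Reporter mRNA quantified by RT-PCR, 6-FAM labelling, HpaI digestion and capillary electrophoresis; bidirectional fit versus DMSO baseline.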

For experiment [4], the target named is Cellular tumor antigen p53 (Homo sapiens) (UniProt P04637). Nature of the experiment: ATG_p53_CIS: Attagene CIS-FACTORIAL HepG2 Assay for human p53 Transcription Factor (AID 2282994; active means hit-call score of the fitted dose curve at least 0.9, where 1 is the maximum; inactive means score below 0.9). To be noted: HepG2 p53 cis-element reporter, Attagene mRNA; actives raise or lower the signal. In short, it runs like this: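 Multiplexed reporter mRNA assay in human HepG2 liver cells; cis-regulated units report endogenous factor activity. Values come from bidirectional curve fitting against DMSO negative control after 24 h treatment.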

The target in experiment [5] is human Peroxisome Proliferator-activated Receptor alpha (PPARa), PPARA (gene 5465) (UniProt Q07869). The experiment can be described thus: ATG_PPARa_TRANS: Attagene TRANS-FACTORIAL HepG2 Assay for human Peroxisome Proliferator-activated Receptor alpha (PPARa) (AID 2283001).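 On AC50: potency for gain of reporter signal over DMSO so agonist or activator.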 In short, it runs like this: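 Gain-of-signal endpoint: reporter mRNA induction relative to DMSO, detected by fluorescent RT-PCR and capillary electrophoresis. HepG2 cells transiently carried GAL4-UAS-driven reporter units plus NR-Gal4 fusion; exposure lasted 24 h.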

In experiment [6] the target is human Peroxisome Proliferator-activated Receptor delta (PPARd), PPARD (gene 5467) (UniProt Q03181). The experiment can be described thus: ATG_PPARd_TRANS: Attagene TRANS-FACTORIAL HepG2 Assay for human Peroxisome Proliferator-activated Receptor delta (PPARd) (AID 2283002). In short, it runs like this: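 Measured quantity: GAL4-UAS reporter transcript induction in HepG2 after 24 h chemical dosing, with NR-Gal4 chimeras supplied by transient transfection. Detection by RT-PCR and capillary electrophoresis; upward fit against DMSO.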

For experiment [7], the target named is Retinoic acid receptor alpha (Homo sapiens) (UniProt P10276). The experiment can be described thus: ATG_RARa_TRANS: Attagene TRANS-FACTORIAL HepG2 Assay for human Retinoic Acid Receptor alpha (RARa) (AID 2283005). The procedure, abridged: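 HepG2 cells transiently transfected with multiple reporter units expressing chimeric RARα-GAL4 fusion, with GAL4-UAS-driven reporters. After 24 h compound exposure, reporter mRNA induction quantified by RT-PCR and capillary electrophoresis with fluorescent labeling; gain-of-signal fitted relative to DMSO control.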

Experiment [8] concerns the target Nuclear receptor subfamily 1 group I member 2 (Homo sapiens) (UniProt O75469). Nature of the experiment: ATG_PXR_TRANS: Attagene TRANS-FACTORIAL HepG2 Assay for human Pregnane X Receptor (PXR) (AID 2283008). In short, it runs like this:
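Measures mRNA induction of a GAL4-UAS-driven reporter in human HepG2 cells transiently expressing PXR fused to Gal4, following 24 h treatment. DMSO served as negative control and baseline.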

For experiment [9], the target named is Peroxisome proliferator-activated receptor gamma (Homo sapiens) (UniProt P37231). Nature of the experiment: ATG_PPARg_TRANS: Attagene TRANS-FACTORIAL HepG2 Assay for human Peroxisome Proliferator-activated Receptor-gamma (PPARg) (AID 2283007). The procedure, abridged: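 Twenty-four hours after chemical dosing of transiently transfected HepG2 cells, isolated RNA was converted to cDNA, reporter sequences amplified and 6-FAM-labelled, then HpaI-digested and analysed by capillary electrophoresis. Signal increase against DMSO was fitted.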

Experiment [10] concerns the target human Retinoic Acid Receptor beta (RARb), RARB (gene 5915) (UniProt P10826). The experiment can be described thus: ATG_RARb_TRANS: Attagene TRANS-FACTORIAL HepG2 Assay for human Retinoic Acid Receptor beta (AID 2283004). The procedure, abridged: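 Transient transfection of HepG2 with multiple reporter units → chemical dosing, 24 h → total RNA isolation → RT with oligo(dT) → reporter-specific PCR, 6-FAM primer extension, HpaI digest → capillary electrophoresis. Positive direction vs DMSO control.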

In experiment [11] the target is human RAR-related Orphan Receptor gamma (RORg), RORC (gene 6097) (UniProt P51449). Nature of the experiment: ATG_RORg_TRANS: Attagene TRANS-FACTORIAL HepG2 Assay for human RAR-related Orphan Receptor gamma (RORg) (AID 2283011). In short, it runs like this: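 First, HepG2 liver cells were transfected with GAL4-UAS-driven reporter constructs and the RORg-Gal4 fusion. Next, they were treated with chemical for 24 h. Finally, reporter mRNA was quantified by RT-PCR and capillary electrophoresis, with upward activity fitted against DMSO.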

In experiment [12] the target is human Retinoic Acid Receptor gamma (RARg), RARG (gene 5916) (UniProt P13631). The experiment can be described thus: ATG_RARg_TRANS: Attagene TRANS-FACTORIAL HepG2 Assay for human Retinoic Acid Receptor gamma (RARg) (AID 2283009). The procedure, abridged:
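Transient transfection of HepG2 with multi-reporter constructs, then 24 h chemical treatment. Total RNA isolated, reverse-transcribed, PCR-amplified, fluorescently labelled and resolved by capillary electrophoresis; activity scored as mRNA induction versus DMSO.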

Experiment [13] concerns the target human RAR-related Orphan Receptor beta (RORb), RORB (gene 6096) (UniProt Q92753). The experiment can be described thus: ATG_RORb_TRANS: Attagene TRANS-FACTORIAL HepG2 Assay for human RAR-related Orphan Receptor beta (RORb) (AID 2283010). In short, it runs like this: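 Readout is reporter-gene mRNA induction, detected as fluorescence after RT-PCR and capillary electrophoresis, fitted for gain of signal against DMSO controls. Transiently transfected HepG2 liver cells carrying GAL4-UAS reporter constructs were treated for 24 hours.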

A short description of experiment [14]: BSK_3C_TissueFactor: BioMAP Diversity Plus: 3C Assay for Tissue Factor Biomarker Activity (AID 2282997; active means hit-call score of the fitted dose curve at least 0.9, where 1 is the maximum; inactive means score below 0.9). To be noted: BioMAP 3C HUVEC, tissue factor biomarker readout; actives raise or lower the signal. In short, it runs like this:
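ELISA read-out of Tissue Factor levels on human umbilical vein endothelium collected 24 h after chemical dosing. Gain or loss of signal was fitted relative to DMSO.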

Experiment [15] can be described thus: BSK_3C_uPAR: BioMAP Diversity Plus: 3C Assay for Urokinase-type plasminogen activator receptor (uPAR) Biomarker Activity (AID 2282998; active means hit-call score of the fitted dose curve at least 0.9, where 1 is the maximum; inactive means score below 0.9). The conditions noted are these: BioMAP 3C HUVEC, uPAR biomarker ELISA; actives raise or lower the signal. The procedure, abridged:
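Primary human umbilical vein endothelial cells, 3C system; surface uPAR measured by ELISA 24 h after dosing. Cytotoxicity via SRB total protein in parallel cultures; bidirectional fit against DMSO.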

A short description of experiment [16]: BSK_3C_VCAM1: BioMAP Diversity Plus: 3C Assay for Vascular cell adhesion molecule 1 (VCAM1) Biomarker Activity (AID 2282999; active means hit-call score of the fitted dose curve at least 0.9, where 1 is the maximum; inactive means score below 0.9). The conditions noted are these: BioMAP 3C HUVEC, VCAM1 ELISA, cytokine-stimulated; actives raise or lower the signal. In short, it runs like this: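 Human umbilical vein endothelial cells were dosed with compound for 24 h, after which cell-surface VCAM-1 was quantified by ELISA. Bidirectional curve fitting used DMSO as negative control and activity baseline.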
A general note: ELISA stands for enzyme-linked immunosorbent assay.

Experiment [17] can be described thus: BSK_4H_Eotaxin3: BioMAP Diversity Plus: 4H Assay for Eotaxin 3 Biomarker Activity (AID 2283000; active means hit-call score of the fitted dose curve at least 0.9, where 1 is the maximum; inactive means score below 0.9). The conditions noted are these: primary human endothelial cells (HUVEC); actives raise or lower the signal. The procedure, abridged: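 Chemicals were added to human umbilical vein endothelium cultures, and Eotaxin-3 was quantified by ELISA at 24 h. Values were derived by bidirectional fitting with DMSO serving as negative control and activity baseline.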

The nature of experiment [18]: BSK_3C_Proliferation: Cell Proliferation Assessment in the BioMAP Diversity Plus: 3C Assay (AID 2283006; active means hit-call score of the fitted dose curve at least 0.9, where 1 is the maximum; inactive means score below 0.9;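 further: potency may reflect either rise or fall in cell number versus DMSO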). The conditions noted are these: primary human endothelial cells (HUVEC). The procedure, abridged: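 Read-out is total protein by SRB absorbance at 560 nm, taken as a proxy for relative cell number. Primary human umbilical vein endothelium cultured below confluence was dosed for 48 h, TCA-fixed and SRB-stained; curves were fitted bidirectionally versus DMSO.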

Sequence of Peroxisome proliferator-activated receptor gamma (Homo sapiens) (P37231 whole entry, looked up): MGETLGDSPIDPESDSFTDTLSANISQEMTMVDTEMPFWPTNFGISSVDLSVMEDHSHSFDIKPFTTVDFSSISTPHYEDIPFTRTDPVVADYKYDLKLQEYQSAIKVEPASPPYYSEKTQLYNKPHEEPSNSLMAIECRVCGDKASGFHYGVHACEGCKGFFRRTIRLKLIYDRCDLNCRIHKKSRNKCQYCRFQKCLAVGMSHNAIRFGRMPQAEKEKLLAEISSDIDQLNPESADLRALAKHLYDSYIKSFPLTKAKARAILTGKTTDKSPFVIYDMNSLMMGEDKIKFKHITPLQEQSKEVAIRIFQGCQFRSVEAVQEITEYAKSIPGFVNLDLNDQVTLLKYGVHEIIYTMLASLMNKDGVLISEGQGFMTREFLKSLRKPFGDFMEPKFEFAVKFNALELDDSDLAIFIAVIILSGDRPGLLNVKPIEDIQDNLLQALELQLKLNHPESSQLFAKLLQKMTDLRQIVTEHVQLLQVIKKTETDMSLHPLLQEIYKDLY
Sequence of human Retinoic Acid Receptor gamma (RARg), RARG (gene 5916) (P13631 whole entry, looked up): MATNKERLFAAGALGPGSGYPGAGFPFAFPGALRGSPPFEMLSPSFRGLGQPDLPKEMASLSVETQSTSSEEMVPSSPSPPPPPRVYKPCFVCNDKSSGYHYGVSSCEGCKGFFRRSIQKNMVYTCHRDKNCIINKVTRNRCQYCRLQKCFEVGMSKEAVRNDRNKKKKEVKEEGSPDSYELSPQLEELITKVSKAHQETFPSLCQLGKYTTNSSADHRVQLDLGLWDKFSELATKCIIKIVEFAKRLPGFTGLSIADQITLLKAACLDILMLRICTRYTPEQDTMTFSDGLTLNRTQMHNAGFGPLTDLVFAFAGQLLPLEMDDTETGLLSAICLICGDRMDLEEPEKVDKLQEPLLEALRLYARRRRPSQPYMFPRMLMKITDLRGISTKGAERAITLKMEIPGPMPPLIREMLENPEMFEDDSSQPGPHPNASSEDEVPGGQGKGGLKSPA
Sequence of Myc proto-oncogene protein (Homo sapiens) (P01106 whole entry, looked up): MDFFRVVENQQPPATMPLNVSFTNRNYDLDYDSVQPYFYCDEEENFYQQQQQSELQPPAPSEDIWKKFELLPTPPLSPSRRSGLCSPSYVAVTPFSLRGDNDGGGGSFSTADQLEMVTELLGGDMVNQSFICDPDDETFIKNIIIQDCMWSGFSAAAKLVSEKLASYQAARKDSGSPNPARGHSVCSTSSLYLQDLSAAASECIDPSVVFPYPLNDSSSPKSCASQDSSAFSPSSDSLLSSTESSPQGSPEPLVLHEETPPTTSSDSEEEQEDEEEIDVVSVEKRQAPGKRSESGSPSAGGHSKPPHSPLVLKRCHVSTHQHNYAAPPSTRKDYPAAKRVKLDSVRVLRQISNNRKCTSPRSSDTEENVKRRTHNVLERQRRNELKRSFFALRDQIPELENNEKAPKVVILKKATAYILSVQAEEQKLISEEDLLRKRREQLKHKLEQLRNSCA
Sequence of human RAR-related Orphan Receptor gamma (RORg), RORC (gene 6097) (P51449 whole entry, looked up, the tested form may be a part): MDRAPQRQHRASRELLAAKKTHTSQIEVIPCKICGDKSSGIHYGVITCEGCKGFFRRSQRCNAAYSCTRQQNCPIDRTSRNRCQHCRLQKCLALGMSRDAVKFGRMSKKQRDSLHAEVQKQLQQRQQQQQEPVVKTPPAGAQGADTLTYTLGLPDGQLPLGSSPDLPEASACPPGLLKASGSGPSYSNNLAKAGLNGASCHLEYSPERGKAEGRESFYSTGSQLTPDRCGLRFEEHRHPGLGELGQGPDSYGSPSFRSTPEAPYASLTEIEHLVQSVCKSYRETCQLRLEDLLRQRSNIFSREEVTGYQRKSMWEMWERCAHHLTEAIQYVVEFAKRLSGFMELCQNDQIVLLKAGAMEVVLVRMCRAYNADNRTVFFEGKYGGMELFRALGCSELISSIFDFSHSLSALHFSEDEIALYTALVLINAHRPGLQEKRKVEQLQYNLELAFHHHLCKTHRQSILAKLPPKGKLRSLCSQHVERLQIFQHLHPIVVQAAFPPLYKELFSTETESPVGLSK
Sequence of human Peroxisome Proliferator-activated Receptor delta (PPARd), PPARD (gene 5467) (Q03181 whole entry, looked up, the tested form may be a part): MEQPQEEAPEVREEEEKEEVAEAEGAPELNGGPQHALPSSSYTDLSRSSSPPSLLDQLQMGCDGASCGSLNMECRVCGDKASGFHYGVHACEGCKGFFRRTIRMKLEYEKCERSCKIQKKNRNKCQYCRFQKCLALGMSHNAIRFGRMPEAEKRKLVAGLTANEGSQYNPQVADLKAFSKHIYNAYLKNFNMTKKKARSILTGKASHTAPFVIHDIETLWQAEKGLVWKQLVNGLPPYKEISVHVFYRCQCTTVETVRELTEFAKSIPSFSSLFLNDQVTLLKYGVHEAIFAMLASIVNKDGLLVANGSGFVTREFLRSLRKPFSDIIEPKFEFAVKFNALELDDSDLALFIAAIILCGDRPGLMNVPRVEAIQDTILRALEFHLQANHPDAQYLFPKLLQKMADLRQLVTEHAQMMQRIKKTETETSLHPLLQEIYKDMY
Sequence of human Peroxisome Proliferator-activated Receptor alpha (PPARa), PPARA (gene 5465) (Q07869 whole entry, looked up, the tested form may be a part): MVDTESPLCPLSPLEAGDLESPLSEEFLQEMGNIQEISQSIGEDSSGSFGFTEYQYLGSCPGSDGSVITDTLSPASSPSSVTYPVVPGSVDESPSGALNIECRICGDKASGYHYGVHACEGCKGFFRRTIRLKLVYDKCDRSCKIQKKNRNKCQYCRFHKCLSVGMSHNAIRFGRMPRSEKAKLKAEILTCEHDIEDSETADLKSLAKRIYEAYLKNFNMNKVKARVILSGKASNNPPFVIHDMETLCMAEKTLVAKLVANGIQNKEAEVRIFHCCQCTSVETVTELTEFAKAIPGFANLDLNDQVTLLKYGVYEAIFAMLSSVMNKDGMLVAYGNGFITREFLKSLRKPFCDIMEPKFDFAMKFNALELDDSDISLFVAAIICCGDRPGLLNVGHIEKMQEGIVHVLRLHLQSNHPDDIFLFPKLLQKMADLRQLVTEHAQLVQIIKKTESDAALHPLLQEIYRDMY
Sequence of Retinoic acid receptor alpha (Homo sapiens) (P10276 whole entry, looked up, the tested form may be a part): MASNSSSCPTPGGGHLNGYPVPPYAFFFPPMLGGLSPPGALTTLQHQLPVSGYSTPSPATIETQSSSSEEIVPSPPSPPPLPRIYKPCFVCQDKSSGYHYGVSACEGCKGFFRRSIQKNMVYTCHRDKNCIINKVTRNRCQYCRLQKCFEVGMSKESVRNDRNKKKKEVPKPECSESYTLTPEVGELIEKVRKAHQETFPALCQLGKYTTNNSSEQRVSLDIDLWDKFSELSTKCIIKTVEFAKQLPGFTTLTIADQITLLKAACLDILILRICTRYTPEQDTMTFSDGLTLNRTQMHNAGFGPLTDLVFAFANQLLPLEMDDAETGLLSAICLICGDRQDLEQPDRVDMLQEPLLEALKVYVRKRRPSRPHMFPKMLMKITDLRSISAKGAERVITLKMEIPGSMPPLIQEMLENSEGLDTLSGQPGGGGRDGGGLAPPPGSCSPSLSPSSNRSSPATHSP
Sequence of Nuclear receptor subfamily 1 group I member 2 (Homo sapiens) (O75469 whole entry, looked up, the tested form may be a part): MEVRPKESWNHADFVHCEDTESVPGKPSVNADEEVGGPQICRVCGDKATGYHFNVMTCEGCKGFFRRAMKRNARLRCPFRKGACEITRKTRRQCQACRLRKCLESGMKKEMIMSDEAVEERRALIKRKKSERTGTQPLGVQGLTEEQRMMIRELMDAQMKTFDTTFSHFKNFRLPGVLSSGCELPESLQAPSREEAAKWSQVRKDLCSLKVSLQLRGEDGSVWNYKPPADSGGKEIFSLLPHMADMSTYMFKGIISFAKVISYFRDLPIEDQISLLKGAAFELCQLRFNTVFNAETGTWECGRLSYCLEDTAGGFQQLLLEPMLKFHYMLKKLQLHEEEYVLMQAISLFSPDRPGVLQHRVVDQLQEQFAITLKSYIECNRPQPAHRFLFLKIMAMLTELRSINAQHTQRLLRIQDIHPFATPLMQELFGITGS
Sequence of Cellular tumor antigen p53 (Homo sapiens) (P04637 whole entry, looked up): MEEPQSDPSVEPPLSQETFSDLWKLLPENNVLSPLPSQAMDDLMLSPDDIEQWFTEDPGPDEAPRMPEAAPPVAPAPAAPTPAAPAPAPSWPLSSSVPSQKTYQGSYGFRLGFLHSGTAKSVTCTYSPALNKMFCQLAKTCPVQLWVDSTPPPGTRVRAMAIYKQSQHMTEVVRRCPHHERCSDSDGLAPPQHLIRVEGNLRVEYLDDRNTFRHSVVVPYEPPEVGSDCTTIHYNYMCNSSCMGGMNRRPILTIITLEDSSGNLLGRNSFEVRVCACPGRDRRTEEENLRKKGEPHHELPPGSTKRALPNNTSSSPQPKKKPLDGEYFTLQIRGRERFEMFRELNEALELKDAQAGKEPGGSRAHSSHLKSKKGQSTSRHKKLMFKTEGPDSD
Sequence of human RAR-related Orphan Receptor beta (RORb), RORB (gene 6096) (Q92753 whole entry, looked up, the tested form may be a part): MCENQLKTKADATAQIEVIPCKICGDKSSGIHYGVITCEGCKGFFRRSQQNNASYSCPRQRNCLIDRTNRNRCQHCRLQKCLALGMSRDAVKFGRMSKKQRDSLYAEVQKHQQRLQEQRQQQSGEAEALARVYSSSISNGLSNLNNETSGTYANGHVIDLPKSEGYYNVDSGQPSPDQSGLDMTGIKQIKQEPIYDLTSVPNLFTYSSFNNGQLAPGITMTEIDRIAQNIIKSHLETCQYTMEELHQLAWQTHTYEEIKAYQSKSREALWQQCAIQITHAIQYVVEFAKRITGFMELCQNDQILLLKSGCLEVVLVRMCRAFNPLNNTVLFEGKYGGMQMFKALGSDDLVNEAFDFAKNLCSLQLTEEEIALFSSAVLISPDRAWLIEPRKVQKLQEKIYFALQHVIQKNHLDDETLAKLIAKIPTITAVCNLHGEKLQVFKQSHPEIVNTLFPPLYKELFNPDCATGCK

Take `OCc1ccc(Cl)cc1Cl`: the compound was classed as inactive in experiment [1], in [2], in [3], in [4], in experiment [5] and in [6]. For the same compound, the compound was classed as inactive in [7] and in [8].

In the case of `COc1cc(CCC(C)=O)ccc1O`, the outcome in experiment [1], in experiment [2], in experiment [3], in experiment [4], in experiment [5] and in experiment [7] was inactive. Moreover, the compound was called inactive in experiment [9] and in [8].

Turning to `OCC#CCO`, the compound was called inactive in experiment [1], in experiment [2], in experiment [3], in experiment [4], in [5] and in experiment [10]. Also, the compound was classed as inactive in experiment [7], in experiment [9] and in [11].

For `O=[N+]([O-])c1ccc(O)cc1C(F)(F)F`, the result in experiment [1], in experiment [4], in experiment [5], in experiment [6], in [10] and in [7] was inactive. Also, the compound was classed as inactive in experiment [12], in experiment [13] and in experiment [11]. In addition, the half-maximal activity concentration (AC50) in experiment [2] is 52.8 µM (active); in experiment [3], 55.2 µM (active); in experiment [9], 38.7 µM (active).

Regarding `CC(C=O)Cc1ccc(C(C)(C)C)cc1` (centres undefined), the call in [1], in [3], in experiment [4] and in experiment [6] was inactive. Moreover, the half-maximal activity concentration (AC50) is 26.4 µM (active) in [2]; 31.1 µM (active) in [14]; 32.9 µM (active) in experiment [15]; 36.4 µM (active) in experiment [16]; 36 µM (active) in [17]; 40.7 µM (active) in [5]. For the same compound, the half-maximal activity concentration (AC50) is 30.9 µM (active) in experiment [18], 79.1 µM (active) in [9] and 23.1 µM (active) in experiment [8].

Regarding `O=C1CCCC=CCCCCCCCCCC1`, the outcome in experiment [1], in [3], in experiment [4], in experiment [5] and in experiment [6] was inactive. For the same compound, the AC50 is 45.7 µM (active) in experiment [2], 66.8 µM (active) in experiment [9] and 10.3 µM (active) in [8].

`CCCN(CCC)S(=O)(=O)c1ccc(C(=O)O)cc1`: the call in [1], in experiment [2], in experiment [3], in experiment [4], in experiment [5] and in [9] was inactive. Besides, the compound was called inactive in [13] and in [11]. In [8], the AC50 was 18.7 µM (active).

For `Nc1c(Cl)cc(Cl)cc1[N+](=O)[O-]`, the outcome in [1], in experiment [3], in [4], in [5], in experiment [6] and in experiment [12] was inactive. Moreover, the results for the AC50 in [2] and in experiment [8] were 41.5 µM (active) and 16.5 µM (active), respectively.

In the case of `CC(=O)O[C@@H]1C[C@@H]2CC[C@@]1(C)C2(C)C`, the result in experiment [1], in experiment [2], in experiment [3], in [4], in [5] and in experiment [7] was inactive. Further, the call in [8], in experiment [12] and in experiment [11] was inactive.
